Assay results published in PubChem BioAssay AID493185 (National Center for Advancing Translational Sciences (NCATS), 2011).
Activity calls are given as the source filed them. Where a call stands in place of a potency, no number is given. The call rests on the fitted dose curve; in most records, active means well fitted activation curve with a large enough effect; inconclusive means small, poorly fitted or top-dose-only effect; inactive means no such curve, though single readings can be large or run the other way.

Test: Counterscreen for Identifying a Potential Treatment of Ataxia-Telangiectasia: Hit Validation
Conditions: cell-free AlphaLISA/AlphaScreen artifact counterscreen, PBS only, no cells; series mostly up to 76.9 µM
Procedure, shortened: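 Without cells, compounds at up to 76.7 uM final were combined with premixed anti-pKAP1/anti-KAP1 AlphaLISA bead reagents, protease inhibitors and lysis buffer; signal read after 6 hr at 25C to flag assay-platform artifacts.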

Row | SMILES | Potency
1 | COc1ccccc1Nc1nc(NCCCN(C)C)nc(N)c1[N+](=O)[O-] | inactive
2 | CCOC(=O)NC(C(Cl)(Cl)Cl)S(=O)(=O)c1ccccc1 (configuration not stated) | inactive
3 | O=C(CCCC(=O)N1CCCC1)N1CCCC1 | inactive
4 | Cc1ccc(C2(C)NC(=O)N(CC(=O)Nc3ccccc3N3CCCC3)C2=O)cc1 (configuration not stated) | inactive
5 | COc1cccc(OC)c1C(=O)NC(=O)Nc1c(C)cccc1C | inactive
6 | COc1ccccc1-n1c(SCC(N)=O)nc2sc3c(c2c1=O)CCC3 | inactive
7 | CNC(=S)N(CCc1c(C)[nH]c2ccc(Cl)cc12)Cc1cccnc1 | inactive
8 | CCN1C/C(=C/c2sccc2C)c2nc3ccccc3c(C(=O)O)c2C1 | inactive
9 | O=C(CSc1ccccn1)N/N=C/C=C/c1ccccc1 | inactive
10 | Cc1oc2c(c(C)cc3oc(=O)c(CC(=O)NCC(=O)NCC(=O)O)c(C)c32)c1C | inactive
11 | O=C1C2C3C=CC(CC3)C2C(=O)N1c1cccc(Br)c1 (configuration not stated) | inactive
12 | O=c1c2cc(Br)ccc2nc(-c2ccccc2)n1O | inactive
13 | Oc1cccc(NC(=S)N=Nc2c(O)[nH]c3ccccc23)c1 | inactive
14 | CCC(=O)NC1=C(Cl)C(=O)C(NC(=O)CC)=C(Cl)C1=O | inactive
15 | Brc1c(C[n+]2ccccc2)nc2ccccn12 | inactive
16 | CCn1c(N2CCN(CC(=O)c3c[nH]c4ccccc34)CC2)nc2c1c(=O)[nH]c(=O)n2C | inactive
17 | CCC(=O)Nc1ccc(S(=O)(=O)c2ccc(NC(=O)CC)cc2)cc1 | inactive
18 | CCC(C)NC(=O)c1cn(CCOC)c(=O)c2c1c1ccccc1n2C (configuration not stated) | inactive
19 | CC(C)(CN1CCN(c2ccccc2)CC1)NS(=O)(=O)c1ccccc1 | inactive
20 | CCCc1nn(C)c(C(=O)Nc2ccc(C(C)(C)C)cc2)c1Cl | inactive
21 | Cn1c(=O)[nH]c(=O)c2[nH]c(N(Cc3ccccc3)Cc3ccccc3)nc21 | inactive
22 | Fc1ccc(C2N(c3ccccc3)C(=S)N3CCCN23)cc1 (configuration not stated) | inactive
